Drawing on PubChem BioAssay (NCI), this text covers growth for 9 molecules.

The panel holds about 83,000 compounds, 20% with a hit somewhere; the sample as a whole holds those more often.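 Negative percent growth values reflect cell death: -40 means 40% of the cells present at the start died, and -100 means all died.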 Unmarked numbers belong to inactive results. Active and inactive are the calls of the source. How the source made its calls: active means growth percent below 10; inactive means the rest.

Common to all, as to test: NCI-60 one-dose screen, 48 h (100 = growth as untreated, 0 = no growth, -100 = all killed)
For assay [1], the system named is NCI-H23 lung. As to conditions: 10 µM unless noted.
Assay [2] has as its system NCI-H226 lung. As to conditions: 10 µM unless noted.
Assay [3] relates to NCI-H322M lung. As to conditions: 10 µM unless noted.
Assay [4] has as its system HOP-62 NSCLC. As to conditions: 10 µM unless noted.
Assay [5] has as its system NCI-H460 lung. As to conditions: 10 µM unless noted.
In assay [6] the test system is HOP-92 NSCLC. As to conditions: 10 µM.
Assay [7] concerns NCI-H522 lung. As to conditions: 10 µM unless noted.
Assay [8] deals with A549/ATCC NSCLC. As to conditions: 10 µM unless noted.
The test system of assay [9] is 786-0 renal. As to conditions: 10 µM unless noted.
Assay [10] concerns COLO 205 colon. As to conditions: 10 µM unless noted.
The test system of assay [11] is DU-145 prostate. As to conditions: 10 µM unless noted.
Assay [12] deals with K-562 leukemia. As to conditions: 10 µM unless noted.
In assay [13] the test system is MALME-3M melanoma. As to conditions: 10 µM unless noted.
Assay [14] has as its system MDA-MB-231 breast. As to conditions: 10 µM unless noted.
The subject of assay [15] is SF-268 CNS. As to conditions: 10 µM unless noted.
The subject of assay [16] is SF-295 CNS. As to conditions: 10 µM unless noted.
Assay [17] deals with SF-539 CNS. As to conditions: 10 µM unless noted.
In assay [18] the test system is UACC-257 melanoma. As to conditions: 10 µM unless noted.

With `C#Cc1nc(/C=C/C(=O)c2nccn2C)cs1`, the growth in assay [1] was -69.3% (active); in [2] it was 4.67% (active); in [3], 28.5%; in [4] it was -44.9% (active); in [5], -47.2% (active); in assay [6], -71% (active). Also, the growth in assay [7] is -60.1% (active); in [8], -3.96% (active); in assay [9] it was -65.9% (active); in assay [10], -30.6% (active); in assay [11], -45.6% (active); in assay [12], -16.8% (active). Besides, the growth in assay [13] is -75.6% (active); in [14] it was -64.7% (active); in [15], -54.2% (active); in assay [16], -87.8% (active); in [17], -82.7% (active); in assay [18] it was -19% (active).
Regarding `CC(C)C[C@@H]1N[C@@]2(C(=O)Nc3ccccc32)[C@@H](c2ccc(F)cc2)[C@@H]1C(=O)c1ccc(O)cc1`, the growth is 91.6% in assay [1]; 92.7% in assay [2]; 99.1% in assay [3]; 88.9% in assay [4]; 101% in [5]; 74.3% in [6]. Further, the growth is 79.6% in assay [7]; 85.1% in [8]; 93.2% in assay [9]; 110% in assay [10]; 102% in assay [11]; 89.7% in assay [12]. Besides, the growth was 84.3% in assay [13]; 82.4% in assay [14]; 88.7% in [15]; 100% in assay [16]; 93.3% in [17]; 112% in assay [18].
`O=C(O)c1ccc(-n2cc(CNc3cc(F)c(F)c(F)c3)c(-c3ccc(F)cc3)n2)cc1`: the growth in assay [1] is 90%; in assay [2], 101%; in [3], 98%; in assay [4], 113%; in [5], 97.1%; in assay [6], 108%. Moreover, the growth in assay [7] was 90.1%; in assay [8], 77.8%; in assay [9], 109%; in assay [10] it was 131%; in [11], 98.3%; in assay [12], 71.1%. Further, the growth was 76.5% in [13]; 95.4% in assay [14]; 105% in assay [15]; 72.3% in assay [16]; 93.5% in [17]; 105% in assay [18].
Consider `O=C(NNc1nc2cc(F)ccc2n2c(CO)ccc12)c1cnccn1`, for which the growth in assay [1] was 22.8%; in assay [2], 16.3%; in assay [3], 22.7%; in assay [4] it was 5.67% (active); in assay [5], 2.22% (active); in assay [6], 11.9%. The growth was 2.58% (active) in assay [7]; 13.6% in assay [8]; 17.4% in assay [9]; 8.65% (active) in [10]; 22.7% in [11]; 8.85% (active) in assay [12]. For the same molecule, the growth in assay [13] was 10.5%; in [14], 35.9%; in [15], 20.3%; in assay [16] it was 3.48% (active); in assay [17] it was 3.67% (active); in [18], -1.53% (active).
As to `CCCCCc1ccc(S(=O)(=O)Nc2cccc(-c3csc(NC(=O)CCCCCN4CCN(C)CC4)n3)c2)cc1`, the growth was 75.7% in assay [1]; 88.2% in assay [2]; 84.1% in assay [3]; 79.4% in [4]; -29.6% (active) in [5]; 29.8% in [6]. In addition, the growth in assay [7] is 64.3%; in assay [8], 54.4%; in assay [9] it was 44.4%; in assay [10], -34.3% (active); in assay [11], 63.5%; in assay [12], -35.7% (active). Further, the growth in [13] is -67.4% (active); in [14] it was 42.9%; in assay [15], 67.5%; in assay [16] it was 85.8%; in assay [17], 63%; in [18], 0.162% (active).
Consider `c1ccc(C(c2nc3ncncc3[nH]2)N2CSc3nc4ncncc4n3C2)cc1` (configuration not stated), for which the growth in assay [1] is 55%; in assay [2] it was 56.2%; in [3], 64.3%; in [4], 26.3%; in assay [5], 83.6%; in [6] it was 64.9%. Also, the growth in assay [7] was 39.8%; in assay [8], 92.2%; in assay [9], 33.9%; in assay [10], 61.8%; in [11], 34.1%; in [12] it was 24.8%. The growth in assay [13] is 58.5%; in assay [14] it was 49.7%; in [15], 66.8%; in assay [16], 39.6%; in assay [17] it was 49.5%; in assay [18], 76%.
On to `CCCCCc1ccc(S(=O)(=O)Nc2cc(-c3csc(NC(=O)CN4CCN(C)CC4)n3)ccc2N2CCN(C)CC2)cc1`, for which the growth was 45.1% in [1]; 71.8% in [2]; 6.19% (active) in assay [3]; 42.5% in assay [4]; -56% (active) in assay [5]; 49.9% in [6]. The growth in [7] was -39.5% (active); in assay [8], 15.7%; in [9] it was -50.9% (active); in assay [10], -51.2% (active); in assay [11], 15.9%; in assay [12] it was 1.1% (active). For the same molecule, the growth is -91.4% (active) in [13]; -52.7% (active) in assay [14]; -33.5% (active) in [15]; -63.9% (active) in assay [16]; -86.2% (active) in assay [17]; -58.4% (active) in assay [18].
Turning to `CCC(CC)N1C(=O)/C(=c2\sc3n(c2=O)NC2C(N=3)N(CC)C(=O)N2CC)c2ccccc21` (configuration not stated), the growth in assay [1] is 44.1%; in assay [2] it was 79.1%; in assay [3] it was 80.6%; in assay [4] it was 73.2%; in assay [5] it was 27.5%; in [6], 120%. In addition, the growth was 62.7% in assay [7]; 57.6% in assay [8]; 72.7% in assay [9]; 37.8% in assay [10]; 52% in assay [11]; 26% in assay [12]. Also, the growth is 65.2% in assay [13]; 53.2% in assay [14]; 63.4% in [15]; 20.3% in assay [16]; 25.2% in assay [17]; 86.1% in [18].
Turning to `CC1=NC2=NC(=O)/C(=C3/N=C(C)C=C(c4ccccc4)N3N)NN2C(c2ccccc2)=C1`, the growth was 106% in [1]; 88.3% in assay [2]; 103% in [3]; 94.3% in assay [4]; 111% in assay [5]; 100% in assay [6]. In addition, the growth was 97.9% in assay [7]; 109% in [8]; 108% in assay [9]; 114% in assay [10]; 105% in assay [11]; 101% in assay [12]. Also, the growth in assay [13] is 44.3%; in [14] it was 72.2%; in assay [15], 103%; in assay [16], 106%; in assay [17], 100%; in assay [18], 109%.
